# Whole data set: some 33,000 sequences, median “E-score (-0.5 to 0.5)” near -8e-05, cut for the highest 2% near 0.23. Many of the other results were omitted from the sample, so the highest values are more common in it than they were.
# Target: T1, Nrg2 (UniProt P38082)
# T1 sequence: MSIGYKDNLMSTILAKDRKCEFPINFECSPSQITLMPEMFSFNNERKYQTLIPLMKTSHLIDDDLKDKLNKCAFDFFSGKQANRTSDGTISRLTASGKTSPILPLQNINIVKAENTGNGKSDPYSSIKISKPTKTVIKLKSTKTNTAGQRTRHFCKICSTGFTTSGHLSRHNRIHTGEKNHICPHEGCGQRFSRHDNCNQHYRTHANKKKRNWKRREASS
# Experiment: PBM E-score (8-mer binding enrichment) (E-score (-0.5 to 0.5)); higher = stronger / more preferred TF binding
# Conditions: protein concentration: 100 nM; construct: GST-full length
# Outline: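 PURExpress in vitro transcription/translation supplied GST-tagged yeast transcription factors, either full-length or DNA-binding domain. Applied at about 100-200 nM to universal all-10-mer Agilent arrays double-stranded by primer extension, the bound protein was detected with fluorescent anti-GST. E-scores, modified Wilcoxon-Mann-Whitney statistics, were given by the Universal PBM Analysis Suite to ungapped eight-base words pooled with their reverse complements after masliner normalisation.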
row,Sequence,PBM E-score
1,GCACTAGA,-0.0716
2,CAGCGTTC,0.0488
3,ACCGATAC,-0.00076
4,AATAGTTG,0.248
5,ATTTCGCG,0.275
6,TCCAGAGA,-0.144
7,AAAATGAC,0.0768
8,GAGGGTCA,-0.227
9,GAGAAAGC,0.0912
10,CTCTCACA,0.124
11,GGGGTCCA,0.27
12,CGGAGGCA,-0.134
13,GATCTCAA,0.115
14,ACCAAGTC,0.111
15,AACCCTGC,0.134
16,AGCGAAAC,0.102
17,AATGCTGC,0.0363
18,CTACCACC,-0.166
19,AGGGTCTA,0.356
20,CAACACTA,0.147
21,ATATATAC,0.329
22,ACCATCAC,-0.0188

row,Sequence,PBM E-score
1,AAAGGGTG,0.00635
2,AGTCATAT,0.0126
3,CCCATACG,-0.0789
4,CAGCCAGG,0.0441
5,CTTAATGA,0.0652
6,CTTACCAA,0.069
7,ATAGGGTA,0.17
8,TAGTTTCA,0.258
9,ATTATACA,-0.00719
10,ATTGATTG,0.142
11,GAATATGA,-0.0524
12,CGAAATCA,0.244
13,AAACAGTG,0.167
14,ATGGTTCG,0.109
15,CCCAGTCG,-0.143
16,ATAAATTA,0.316
17,GCGTCGTA,0.0775
18,AAACCGCC,0.041
19,CCGCCCGA,0.148
20,ACCCCTAT,0.256
21,CACGCGGG,-0.0425
22,GACCCTGC,0.331

row,Sequence,PBM E-score
1,AATATATG,0.225
2,ATCGCGAA,0.268
3,CCCCTGAC,0.235
4,CTCTATAC,-0.0911
5,CGATCCTA,0.00763
6,CGTTCACC,-0.11
7,GCAGGGAA,0.238
8,TCCCTGCA,0.25
9,CTCTTGAA,-0.0353
10,AGCTGGCG,-0.158
11,AATTAATA,0.303
12,CCCACAAG,-0.0136
13,ACAGAGAC,0.00483
14,CTTATTCA,-0.00255
15,TATATAAA,0.2
16,GTCGTTTA,-0.00227
17,ATCTCTCC,0.0215
18,ATCAGATG,-0.0502
19,GCAAGAAC,0.188
20,ACCCTAGC,0.0587
21,GGGCTTCA,-0.103
22,GCTCCAAA,-0.202

row,Sequence,PBM E-score
1,ACGATCGA,0.0838
2,CGGGATGC,-0.163
3,AGAGCGAG,-0.0653
4,GTCACGCA,0.0867
5,AATTGCTG,0.257
6,TAATAACA,0.00017
7,CACCCGGG,-0.0923
8,ACACTGCT,-0.0746
9,TCCAATAA,0.0718
10,AGTGCAAT,0.0654
11,CATCCGAA,0.168
12,AACCCCTA,0.25
13,GTCGGAAA,0.234
14,AAAGCGCA,0.012
15,CCCAATAG,0.00098
16,ATTTTGAG,0.0761
17,AGCCGCGA,-0.0535
18,CATGGGAA,0.0176
19,CTCGCGAC,0.192
20,TAATGATA,0.243
21,AGTCTTTC,-0.0294

# Reference: the supplement of paper PMC3334620
